From PubChem BioAssay come the findings set out here.

Test [1] relates to Human papillomavirus type 1a protein E7 (residues 44-93). Kind of test: small molecules binding HPV E7 44-93 – biochemical, small-molecule microarray, residues 44-93, 635 nm fluorescence, primary screen (AID 1108).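 Note: E7 fragment applied at 1 µg/mL in TBST for 1 h at 4 C; score combines spot fluorescence with its signal to noise ratio.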 The settings on record: fluorescence 635 nm, higher = more signal.
A short description of test [2]: hepatitis C replication reporter changes, two-sided – Huh7 cells, luciferase reporter, HCV replication inhibitor project, primary screen (AID 1109).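 Note: huh7 hepatoma cells harbouring a luciferase neomycin HCV replicon reporter; luciferase luminescence as measure of HCV replicon replication; test concentration not given here.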 The settings on record: Huh7 HCV replicon luciferase reporter, 48 h; higher = more signal. A general note: A reporter such as luciferase makes a cellular process visible.
Test [3] addresses Left-right determination factor 2 (Homo sapiens) (UniProt O00292). Kind of test: small molecules binding LEFTY2 protein – biochemical, small-molecule microarray, 635 nm fluorescence scan, primary screen (AID 1110). The settings on record: higher = more signal.
Test [4] addresses Calmodulin-1 (Homo sapiens) (UniProt P0DP23). Kind of test: small molecules binding calmodulin-1 with EGTA – biochemical, small-molecule microarray, Cy5-labelled CALM1, profiling panel (AID 1111).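 Note: labelled calmodulin applied in Tris saline Tween buffer holding calcium plus EGTA and DTT.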 The settings on record: Cy5-CALM1 binding fluorescence, higher = more signal.
Test [5] shares this target. In words: small molecules binding Ca-loaded calmodulin-1 – biochemical, small-molecule microarray, Cy5-labelled CALM1, plus calcium, artefact control for SMM control-protein annotation, profiling panel (AID 1112).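 Note: score merges spot fluorescence with signal to noise from triplicate slides.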 The settings on record: Cy5-CALM1 binding fluorescence, higher = more signal.
Test [6] is described as follows: probe aWnt5a binding to arrayed compounds – biochemical, biotinylated probe, 635/667 nm fluorescence, primary screen (AID 1113).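 Note: score merges 667 nm fluorescence intensity with signal-to-noise per printed feature.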 The settings on record: small-molecule microarray, higher = more signal.
Test [7] is described as follows: probe aShh binding to arrayed compounds – biochemical, biotinylated probe, 635/667 nm fluorescence, primary screen (AID 1114).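 Note: probe is biotin-labelled aShh protein from a stem cell growth factor screen; measures binding of labelled protein to compounds printed on the slide; score merges feature fluorescence at 667 nm with signal-to-noise.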 The settings on record: small-molecule microarray, higher = more signal.
A short description of test [8]: probe aNog binding to arrayed compounds – biochemical, biotinylated probe, 635/667 nm fluorescence, primary screen (AID 1115).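 Note: probe is biotinylated aNog protein used at 0.15 µg/mL for 1 h at 4 C; z-score combines 667 nm fluorescence of each spot with its signal to noise.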 The settings on record: small-molecule microarray, higher = more signal.
In test [9] the target is Torsin-1A-interacting protein 1 (Homo sapiens) (UniProt Q5JTV8). In words: compound microarray binding of lysate hLAP1 – cell lysate, small-molecule microarray, COS7 lysate, 635/667 nm fluorescence, primary screen (AID 1116). The settings on record: 635 nm fluorescence, higher = more signal.
Chain of Torsin-1A-interacting protein 1 (Homo sapiens) (Q5JTV8 whole entry, looked up): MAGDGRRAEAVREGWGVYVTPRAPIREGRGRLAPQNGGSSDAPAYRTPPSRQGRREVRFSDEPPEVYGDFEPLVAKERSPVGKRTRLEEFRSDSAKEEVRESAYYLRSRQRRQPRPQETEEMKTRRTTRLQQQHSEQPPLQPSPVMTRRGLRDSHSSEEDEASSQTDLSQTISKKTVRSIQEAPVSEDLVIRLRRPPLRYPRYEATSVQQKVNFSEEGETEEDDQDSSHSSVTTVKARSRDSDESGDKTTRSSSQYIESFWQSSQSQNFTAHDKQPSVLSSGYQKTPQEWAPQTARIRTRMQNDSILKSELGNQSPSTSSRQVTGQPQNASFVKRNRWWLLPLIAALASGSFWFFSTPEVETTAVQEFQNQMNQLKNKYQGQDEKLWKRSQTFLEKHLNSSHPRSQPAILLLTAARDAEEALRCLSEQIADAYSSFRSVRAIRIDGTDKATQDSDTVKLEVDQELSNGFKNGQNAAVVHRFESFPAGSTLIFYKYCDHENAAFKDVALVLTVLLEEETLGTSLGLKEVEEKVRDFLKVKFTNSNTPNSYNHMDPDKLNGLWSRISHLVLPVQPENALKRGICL
Test [10] addresses Alpha-bungarotoxin (Bungarus multicinctus) (UniProt P60615). In words: compounds binding labelled alpha-BTX control protein – biochemical, small-molecule microarray, Alexa647 label, 635/667 nm fluorescence, artefact control for SMM control protein annotation, profiling panel (AID 1117). The settings on record: alpha-BTX-A647 binding fluorescence, higher = more signal.
The target of test [11] is Albumin (Bos taurus) (UniProt P02769). In words: compounds binding labelled BSA control protein – biochemical, small-molecule microarray, Alexa647 label, 635/667 nm fluorescence, artefact control for SMM control protein annotation, profiling panel (AID 1118).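 Note: score merges 667 nm emission intensity and signal-to-noise per printed compound spot.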 Conditions: BSA-A647 binding, fluorescence 635 nm, higher = more signal.
Chain of Albumin (Bos taurus) (P02769 whole entry, looked up): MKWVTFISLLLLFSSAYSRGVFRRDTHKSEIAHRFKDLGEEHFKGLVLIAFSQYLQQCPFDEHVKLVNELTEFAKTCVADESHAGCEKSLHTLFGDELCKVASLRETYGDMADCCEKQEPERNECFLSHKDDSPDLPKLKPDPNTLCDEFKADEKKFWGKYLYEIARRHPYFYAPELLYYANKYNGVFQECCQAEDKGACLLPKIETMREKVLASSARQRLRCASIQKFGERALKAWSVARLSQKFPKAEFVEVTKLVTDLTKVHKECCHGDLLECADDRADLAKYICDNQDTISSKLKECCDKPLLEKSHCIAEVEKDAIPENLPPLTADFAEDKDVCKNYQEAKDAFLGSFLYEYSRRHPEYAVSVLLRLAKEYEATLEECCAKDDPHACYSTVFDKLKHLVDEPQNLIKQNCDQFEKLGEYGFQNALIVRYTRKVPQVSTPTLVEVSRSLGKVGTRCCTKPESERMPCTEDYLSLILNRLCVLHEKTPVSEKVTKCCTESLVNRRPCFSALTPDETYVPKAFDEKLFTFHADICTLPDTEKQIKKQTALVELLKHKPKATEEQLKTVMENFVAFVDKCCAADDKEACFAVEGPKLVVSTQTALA
Test [12] can be described thus: probe aXIP binding to arrayed compounds – biochemical, NeuroSMM set, 635/667 nm fluorescence, primary screen (AID 1119).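 Note: probe is the protein aXip251-270 applied at 1 µg/mL to compound-printed slides; binding of probe to printed compounds measured as 667 nm fluorescence plus signal to noise.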 The settings on record: small-molecule microarray, higher = more signal, called active from +8 up or from −8 down.
A short description of test [13]: probe aNOTCH3 binding on compound microarray – biochemical, small-molecule microarray, 635/667 nm fluorescence, primary screen (AID 1120).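 Note: probe is a biotin-tagged antibody raised against NOTCH3 rather than NOTCH3 protein; score merges spot fluorescence near 667 nm with spot signal to noise.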 The settings on record: higher = more signal.
The nature of test [14]: probe aNOTCH2 binding on compound microarray – biochemical, small-molecule microarray, 635/667 nm fluorescence, primary screen (AID 1121).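 Note: score merges feature fluorescence read at 667 nm with its signal to noise.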 The settings on record: higher = more signal.
The target in test [15] is Carbonic anhydrase 2 (Homo sapiens) (UniProt P00918). In words: compounds binding carbonic anhydrase 2 – biochemical, small-molecule microarray, Alexa647-labelled CAII, profiling panel (AID 1122). Conditions: CAII-A647 binding fluorescence, higher = more signal.
A short description of test [16]: COS7 lysate on small-molecule microarray, probe aHis, 635 nm (AID 1123).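 Note: z-score combines 667nm fluorescence intensity with signal-to-noise per printed compound spot.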 Conditions: COS7 cell lysate, fluorescence, higher = more signal.
Test [17] can be described thus: probe aLAP1 signal on lysate-treated microarray – cell lysate, small-molecule microarray, COS7 lysate, primary screen (AID 1124).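 Note: lysate comes from COS7 cells expressing LAP1 and is applied at 0.3 µg/mL; score merges spot fluorescence near 667 nm with signal-to-noise over triplicate slides.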 Conditions: probe aLAP1, fluorescence, higher = more signal.
For test [18], the system named is Sam68 (KHDRBS1). In words: compounds binding KHDRBS1 protein – biochemical, small-molecule microarray, 635 nm fluorescence, primary screen (AID 1125).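 Note: score merges 667 nm channel intensity with signal to noise over triplicate slides.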 Conditions: higher = more signal.
Test [19] deals with Chordin-like protein 2 (CHRDL2). Kind of test: compounds binding chordin-like 2 – biochemical, small-molecule microarray, 635 nm fluorescence, primary screen (AID 1126).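 Note: printed compound slides probed with Chrdl2 protein at 4 µg/mL for 1 h at 4 C; score merges 667 nm emission intensity with signal to noise over three replicate slides.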 The settings on record: fluorescence 635 nm, higher = more signal.
In test [20] the target is Concanavalin-A (Canavalia ensiformis) (UniProt P02866). Kind of test: compounds binding concanavalin A lectin – biochemical, small-molecule microarray, Alexa647 label, 635 nm, artefact control for SMM control protein annotation, primary screen (AID 1127).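 Note: z combines 667 nm emission intensity with signal-to-noise across three replicate slides.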 Conditions: ConA-A647 binding fluorescence, higher = more signal.
Chain of Concanavalin-A (Canavalia ensiformis) (P02866 whole entry, looked up): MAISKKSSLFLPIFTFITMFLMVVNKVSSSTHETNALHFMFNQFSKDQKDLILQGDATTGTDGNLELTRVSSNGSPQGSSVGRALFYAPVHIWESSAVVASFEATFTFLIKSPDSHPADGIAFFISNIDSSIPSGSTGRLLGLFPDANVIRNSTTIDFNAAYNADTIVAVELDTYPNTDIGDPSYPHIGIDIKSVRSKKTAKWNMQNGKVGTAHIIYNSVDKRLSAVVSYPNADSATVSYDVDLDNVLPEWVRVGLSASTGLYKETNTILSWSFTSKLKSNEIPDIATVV

The source made the active and inactive calls.

Chain of Alpha-bungarotoxin (Bungarus multicinctus) (P60615 whole entry, looked up): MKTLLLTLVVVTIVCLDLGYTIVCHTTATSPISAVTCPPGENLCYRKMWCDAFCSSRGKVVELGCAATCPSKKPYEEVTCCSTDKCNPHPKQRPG
Chain of Left-right determination factor 2 (Homo sapiens) (O00292 whole entry, looked up): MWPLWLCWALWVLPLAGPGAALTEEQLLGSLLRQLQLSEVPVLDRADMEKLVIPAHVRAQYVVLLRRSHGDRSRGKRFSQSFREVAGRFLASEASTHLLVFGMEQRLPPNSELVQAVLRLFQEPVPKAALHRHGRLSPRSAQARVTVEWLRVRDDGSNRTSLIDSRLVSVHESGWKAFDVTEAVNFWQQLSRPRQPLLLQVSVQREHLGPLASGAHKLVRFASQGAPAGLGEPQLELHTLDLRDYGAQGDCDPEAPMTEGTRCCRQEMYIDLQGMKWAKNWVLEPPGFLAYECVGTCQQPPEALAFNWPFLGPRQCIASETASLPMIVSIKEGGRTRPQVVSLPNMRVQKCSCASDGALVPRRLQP

As for `C[N+](C)(C)CCCC[C@@H]1NC(=O)[C@H]2C[C@@H](C(=O)NCCCCCNC(=O)CS)[C@@H](c3ccc(O)cc3)N2C1=O`, the composite z-score in test [1] was 0.727; in test [3], 0.355; in test [4] it was 0.956; in test [5] it was 0.213; in test [6], 0.0101; in [7], -0.0553. The composite z-score is -0.373 in [8]; 2.49 in test [9]; -0.256 in test [10]; 0.896 in [11]; -0.154 in test [13]; -0.158 in test [14]. Further, the composite z-score in [15] came to 0.678; in test [16], 1.45; in [17], 0.361; in test [18] it was 0.616; in [19] it was 0.268; in test [20] it was 0.997. In addition, in test [2], the z-score is 0.215. Besides, the composite Z-score in test [12] was 0.325 (inactive).

`COCCOC(=O)N1C(=O)[C@@]2(c3cc(C#CC4(O)CCCCCC4)ccc31)[C@H](c1ccccc1OCCO)N1[C@H](c3ccccc3)[C@H](c3ccccc3)OC(=O)[C@H]1[C@@H]2C(=O)N1CCCCCCC1`: the composite z-score in test [1] was 1.06; in test [3], 0.502; in test [4], 1.67; in test [5], 1.46; in [6] it was 0.355; in test [7], 0.661. In addition, the composite z-score in [8] came out at 2.71; in [9], 3.51; in [10], 1.49; in [11], 0.187; in [13] it was 1.07; in test [14], 0.513. In addition, the composite z-score in [15] was determined as 0.497; in test [16] it was 2.16; in test [17], 0.364; in [18], 1.29; in [19] it was 0.905; in test [20] it was 0.992. Further, in test [2], the z-score is -2.28. Also, the composite Z-score in test [12] was 0.961 (inactive).

Turning to `CCOC(=O)C1=CC[C@@H](c2ccc(F)cc2)N(S(=O)(=O)c2ccc(C)cc2)[C@H]1c1ccc([N+](=O)[O-])cc1`, the composite z-score in [1] is 1.34; in [3] it was -0.248; in [4] it was 1.56; in test [5], -0.171; in [6], 0.0323; in [7] it was -0.138. In addition, the composite z-score in test [8] was -0.158; in [9] it was 0.341; in test [10], 0.937; in test [11], 0.854; in test [13], 0.137; in test [14], -0.14. The composite z-score in [15] was 0.223; in test [16] it was 2; in test [17], -0.0775; in test [18], 1.2; in test [19] it was -0.493; in [20], 1.09. This molecule had a z-score in test [2] of -1.05. The composite Z-score in [12] is 0.348 (inactive).

Consider `CCCC[C@@H]1C[C@H]1[C@@H](NC(=O)c1ccc(C(F)(F)F)cc1)c1ccc(C(=O)OC)cc1`, for which the composite z-score was 0.733 in [1]; 0.497 in test [3]; 0.995 in test [4]; 0.271 in test [5]; 0.869 in test [6]; 2.11 in test [7]. In addition, the composite z-score in test [8] is 0.238; in [9], 1.27; in test [10], 1.48; in test [11], 0.0711; in [13] it was 0.0501; in test [14], -0.0347. Also, the composite z-score is 0.441 in test [15]; 1.27 in test [16]; 1.25 in test [17]; 0.504 in [18]; 1.27 in [19]; 0.441 in test [20]. In [2], the z-score was -1.33. Also, the composite Z-score in test [12] is 0.0888 (inactive).

Take `COCCOC(=O)N1C(=O)[C@@]2(c3cc(C#CCCO)ccc31)[C@H](c1ccccc1OCCO)N1[C@H](c3ccccc3)[C@H](c3ccccc3)OC(=O)[C@H]1[C@@H]2C(=O)N1CCc2cc(OC)c(OC)cc2C1`: the composite z-score was 1.42 in test [1]; 0.507 in test [3]; 1.07 in test [4]; 0.0615 in [5]; -0.0882 in test [6]; -0.0119 in test [7]. The composite z-score in [8] is -0.0331; in test [9] it was 1.52; in [10], 1.49; in [11], 0.329; in test [13] it was 0.0562; in test [14], -0.101. Further, the composite z-score in test [15] stood at 0.4; in test [16] it was 1.85; in test [17], 1.02; in test [18], 1.31; in test [19], 0.469; in test [20], 1.09. Moreover, in [2], the z-score was -1.36. Besides, the composite Z-score in test [12] was 0.339 (inactive).
